# From PMC7862700, “An all-to-all approach to the identification of sequence-specific readers for epigenetic DNA modifications on cytosine”
# What was measured:
# Experiment in all cases: DAPPL (digital affinity profiling via proximity ligation, sequencing); 10 mM Tris-HCl pH 7.5, 50 mM NaCl, 1 mM DTT, 4% glycerol, room temperature, 30 min; GST-TFs on glutathione beads, 16-mer random dsDNA library, 0.1% formaldehyde crosslink after washing; high values mean tight binding
# FLI1 = biological target: T1, FLI1 (Homo sapiens, UniProt Q01543 1-452); settings: protein: recombinant; tags: N-terminal GST; dsDNA, one strand shown
# T1 sequence: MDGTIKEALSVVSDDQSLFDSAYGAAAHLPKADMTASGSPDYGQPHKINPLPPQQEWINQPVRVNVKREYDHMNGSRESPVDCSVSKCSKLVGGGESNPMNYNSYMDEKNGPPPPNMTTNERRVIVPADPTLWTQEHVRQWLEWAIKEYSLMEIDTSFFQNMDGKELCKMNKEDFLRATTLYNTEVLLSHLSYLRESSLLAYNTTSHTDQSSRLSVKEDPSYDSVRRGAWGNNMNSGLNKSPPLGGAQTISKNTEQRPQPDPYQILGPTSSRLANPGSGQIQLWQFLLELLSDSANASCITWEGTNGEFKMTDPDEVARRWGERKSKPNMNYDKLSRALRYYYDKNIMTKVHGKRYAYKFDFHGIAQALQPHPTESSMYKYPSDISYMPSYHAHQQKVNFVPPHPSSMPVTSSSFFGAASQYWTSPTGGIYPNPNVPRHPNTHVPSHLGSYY
# Outline: (§1)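 Human transcription factors carrying a GST fusion were produced in yeast, bound to glutathione beads, tagged with DNA barcodes and pooled together with a tag-only sample. Each pool was held with 200 nmole of a random double-stranded 16-mer DNA library in Tris/NaCl/DTT/glycerol buffer for 30 min at room temperature, then washed, crosslinked in 0.1% formaldehyde, proximity-ligated with BsaI/T4 ligase (1 h, 37 °C), PCR-amplified and sequenced on an Illumina NextSeq500. Binding signal is the read frequency of each hexamer for a given factor divided by its frequency in the tag-only sample.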
# ELK1 = biological target: T2, ELK1 (Homo sapiens, UniProt P19419 1-428); settings: protein: recombinant; tags: N-terminal GST; dsDNA, one strand shown
# T2 sequence: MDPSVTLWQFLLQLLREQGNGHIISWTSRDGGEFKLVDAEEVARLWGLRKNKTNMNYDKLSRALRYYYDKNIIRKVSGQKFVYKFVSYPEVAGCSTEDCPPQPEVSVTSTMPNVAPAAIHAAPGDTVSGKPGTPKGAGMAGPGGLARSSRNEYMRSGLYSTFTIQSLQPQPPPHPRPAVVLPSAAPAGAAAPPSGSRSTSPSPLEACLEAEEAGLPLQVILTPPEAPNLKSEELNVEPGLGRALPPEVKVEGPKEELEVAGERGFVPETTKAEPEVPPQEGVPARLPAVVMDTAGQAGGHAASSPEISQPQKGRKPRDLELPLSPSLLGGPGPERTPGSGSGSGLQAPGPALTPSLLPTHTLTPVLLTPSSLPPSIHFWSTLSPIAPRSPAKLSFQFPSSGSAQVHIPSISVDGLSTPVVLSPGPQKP
# Outline: as §1
# GABPA = biological target: T3, GABPA (Homo sapiens, UniProt Q06546 1-454); settings: protein: recombinant; tags: N-terminal GST; dsDNA, one strand shown
# T3 sequence: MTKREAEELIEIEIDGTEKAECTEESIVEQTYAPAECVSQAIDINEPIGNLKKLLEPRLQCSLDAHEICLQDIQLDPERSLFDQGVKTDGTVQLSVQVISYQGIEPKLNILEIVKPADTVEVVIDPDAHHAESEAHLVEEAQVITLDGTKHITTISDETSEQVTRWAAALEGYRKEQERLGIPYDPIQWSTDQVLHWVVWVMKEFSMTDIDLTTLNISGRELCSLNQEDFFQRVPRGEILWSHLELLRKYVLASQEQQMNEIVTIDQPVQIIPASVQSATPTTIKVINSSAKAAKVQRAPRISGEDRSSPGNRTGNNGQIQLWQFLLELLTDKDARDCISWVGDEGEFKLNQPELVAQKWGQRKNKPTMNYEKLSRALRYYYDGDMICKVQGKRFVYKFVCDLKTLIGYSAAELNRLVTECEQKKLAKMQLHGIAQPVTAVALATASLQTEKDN
# Outline: as §1
# ERG = biological target: T4, ERG (Homo sapiens, UniProt P11308 1-479); settings: protein: recombinant; tags: N-terminal GST; dsDNA, one strand shown
# T4 sequence: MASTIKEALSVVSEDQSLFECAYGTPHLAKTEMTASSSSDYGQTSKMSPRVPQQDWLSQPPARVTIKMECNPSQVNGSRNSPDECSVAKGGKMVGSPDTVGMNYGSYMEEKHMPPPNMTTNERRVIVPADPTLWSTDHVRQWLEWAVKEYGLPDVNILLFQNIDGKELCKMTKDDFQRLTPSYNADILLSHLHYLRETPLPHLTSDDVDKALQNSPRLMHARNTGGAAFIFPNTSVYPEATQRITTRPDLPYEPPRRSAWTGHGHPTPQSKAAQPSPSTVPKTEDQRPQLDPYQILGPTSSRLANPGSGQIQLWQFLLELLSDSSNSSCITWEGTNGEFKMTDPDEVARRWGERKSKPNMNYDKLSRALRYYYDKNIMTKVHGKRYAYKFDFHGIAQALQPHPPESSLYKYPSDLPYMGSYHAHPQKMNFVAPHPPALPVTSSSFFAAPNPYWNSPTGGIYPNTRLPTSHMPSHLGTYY
# Outline: as §1
# ELF1 = ELF1 (Homo sapiens, UniProt P32519 1-619); settings: protein: recombinant; tags: N-terminal GST; dsDNA, one strand shown
# Outline: as §1
# EHF = biological target: T5, EHF (Homo sapiens, UniProt Q9NZC4 1-300); settings: protein: recombinant; tags: N-terminal GST; dsDNA, one strand shown
# T5 sequence: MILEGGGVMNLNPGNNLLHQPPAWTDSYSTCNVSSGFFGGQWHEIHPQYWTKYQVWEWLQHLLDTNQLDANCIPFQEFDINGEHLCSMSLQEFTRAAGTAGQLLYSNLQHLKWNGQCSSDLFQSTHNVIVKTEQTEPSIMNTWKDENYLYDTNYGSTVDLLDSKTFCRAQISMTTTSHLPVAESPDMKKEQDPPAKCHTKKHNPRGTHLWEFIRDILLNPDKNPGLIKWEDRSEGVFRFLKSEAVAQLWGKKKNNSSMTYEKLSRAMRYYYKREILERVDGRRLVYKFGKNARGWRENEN
# Outline: as §1
# SPI1 = SPI1 (Homo sapiens, UniProt P17947 1-270); settings: protein: recombinant; tags: N-terminal GST; dsDNA, one strand shown
# Outline: as §1
# SPIB = SPIB (Homo sapiens, UniProt Q01892 1-262); settings: protein: recombinant; tags: N-terminal GST; dsDNA, one strand shown
# Outline: as §1
# ELK3 = biological target: T6, ELK3 (Homo sapiens, UniProt P41970 1-407); settings: protein: recombinant; tags: N-terminal GST; dsDNA, one strand shown
# T6 sequence: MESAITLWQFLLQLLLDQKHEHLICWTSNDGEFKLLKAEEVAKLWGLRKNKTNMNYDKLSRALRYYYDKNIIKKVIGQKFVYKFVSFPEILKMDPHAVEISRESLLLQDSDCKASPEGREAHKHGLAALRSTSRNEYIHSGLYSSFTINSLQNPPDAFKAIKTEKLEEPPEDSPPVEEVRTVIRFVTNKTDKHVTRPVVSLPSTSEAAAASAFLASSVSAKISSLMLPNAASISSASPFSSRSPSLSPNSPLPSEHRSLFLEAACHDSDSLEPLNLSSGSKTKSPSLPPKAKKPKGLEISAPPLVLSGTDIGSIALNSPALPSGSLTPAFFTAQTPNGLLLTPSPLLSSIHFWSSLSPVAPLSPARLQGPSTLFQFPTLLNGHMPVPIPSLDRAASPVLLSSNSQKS
# Outline: as §1
# FEV = biological target: T7, FEV (Homo sapiens, UniProt Q99581 1-238); settings: protein: recombinant; tags: N-terminal GST; dsDNA, one strand shown
# T7 sequence: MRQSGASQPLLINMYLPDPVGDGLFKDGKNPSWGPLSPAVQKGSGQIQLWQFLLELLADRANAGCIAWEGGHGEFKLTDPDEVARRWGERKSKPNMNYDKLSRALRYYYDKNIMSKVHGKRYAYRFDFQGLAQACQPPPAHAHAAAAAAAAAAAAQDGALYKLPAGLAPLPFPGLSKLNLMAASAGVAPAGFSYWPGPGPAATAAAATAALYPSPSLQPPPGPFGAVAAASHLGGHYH
# Outline: as §1
# ETV5 = ETV5 (Homo sapiens, UniProt P41161 1-510); settings: protein: recombinant; tags: N-terminal GST; dsDNA, one strand shown
# Outline: as §1
# HSF1 = HSF1 (Homo sapiens, UniProt Q00613 1-529); settings: protein: recombinant; tags: N-terminal GST; chain copies: 3; dsDNA, one strand shown
# Outline: as §1
# SPIC = biological target: T8, SPIC (Homo sapiens, UniProt Q8N5J4 1-248); settings: protein: recombinant; tags: N-terminal GST; dsDNA, one strand shown
# T8 sequence: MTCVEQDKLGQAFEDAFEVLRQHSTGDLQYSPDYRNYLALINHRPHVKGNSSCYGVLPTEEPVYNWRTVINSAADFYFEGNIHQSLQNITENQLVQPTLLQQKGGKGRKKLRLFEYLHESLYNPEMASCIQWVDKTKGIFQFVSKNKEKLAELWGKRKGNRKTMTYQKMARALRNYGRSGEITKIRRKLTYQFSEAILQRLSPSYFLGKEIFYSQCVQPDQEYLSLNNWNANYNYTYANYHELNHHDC
# Outline: as §1
# ELF4 = ELF4 (Homo sapiens, UniProt Q99607 1-663); settings: protein: recombinant; tags: N-terminal GST; dsDNA, one strand shown
# Outline: as §1
# ELK4 = biological target: T9, ELK4 (Homo sapiens, UniProt P28324-2 1-405); settings: protein: recombinant; tags: N-terminal GST; dsDNA, one strand shown
# T9 sequence: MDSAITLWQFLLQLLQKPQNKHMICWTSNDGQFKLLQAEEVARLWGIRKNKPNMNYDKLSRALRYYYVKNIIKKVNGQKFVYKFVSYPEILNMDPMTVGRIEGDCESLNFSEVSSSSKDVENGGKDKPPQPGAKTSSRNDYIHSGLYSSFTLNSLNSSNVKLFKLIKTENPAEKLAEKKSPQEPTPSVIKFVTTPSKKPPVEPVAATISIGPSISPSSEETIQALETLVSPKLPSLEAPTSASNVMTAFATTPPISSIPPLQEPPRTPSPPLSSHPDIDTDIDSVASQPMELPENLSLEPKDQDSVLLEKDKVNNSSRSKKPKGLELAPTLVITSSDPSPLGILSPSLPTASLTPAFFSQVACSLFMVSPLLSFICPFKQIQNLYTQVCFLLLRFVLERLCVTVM
# Outline: as §1
# ETV2 = biological target: T10, ETV2 (Homo sapiens, UniProt O00321 1-342); settings: protein: recombinant; tags: N-terminal GST; dsDNA, one strand shown
# T10 sequence: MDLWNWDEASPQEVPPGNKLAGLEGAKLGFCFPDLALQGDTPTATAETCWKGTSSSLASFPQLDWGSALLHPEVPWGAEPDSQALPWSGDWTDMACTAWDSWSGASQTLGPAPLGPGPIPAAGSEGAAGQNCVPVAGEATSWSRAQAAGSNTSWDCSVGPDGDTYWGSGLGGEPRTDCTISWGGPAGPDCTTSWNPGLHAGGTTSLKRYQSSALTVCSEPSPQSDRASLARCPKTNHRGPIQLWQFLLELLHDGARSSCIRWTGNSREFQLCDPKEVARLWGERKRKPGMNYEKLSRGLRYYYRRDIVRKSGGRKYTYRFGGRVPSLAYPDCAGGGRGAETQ
# Outline: as §1
# ELF3 = biological target: T11, ELF3 (Homo sapiens, UniProt P78545 1-371); settings: protein: recombinant; tags: N-terminal GST; dsDNA, one strand shown
# T11 sequence: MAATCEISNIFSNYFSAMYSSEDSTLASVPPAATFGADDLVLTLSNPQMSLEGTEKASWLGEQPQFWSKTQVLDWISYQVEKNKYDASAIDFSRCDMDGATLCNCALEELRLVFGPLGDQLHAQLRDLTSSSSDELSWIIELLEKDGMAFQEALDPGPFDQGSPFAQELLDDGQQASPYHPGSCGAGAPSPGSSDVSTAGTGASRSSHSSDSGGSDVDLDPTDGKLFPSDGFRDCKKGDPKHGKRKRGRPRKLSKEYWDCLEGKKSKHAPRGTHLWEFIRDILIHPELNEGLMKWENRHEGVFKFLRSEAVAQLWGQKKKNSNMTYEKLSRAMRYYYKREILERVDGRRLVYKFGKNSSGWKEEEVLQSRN
# Outline: as §1
# CRX = CRX (Homo sapiens, UniProt O43186 1-299); settings: protein: recombinant; tags: N-terminal GST; dsDNA, one strand shown
# Outline: as §1
# ETV1 = ETV1 (Homo sapiens, UniProt P50549 1-477); settings: protein: recombinant; tags: N-terminal GST; dsDNA, one strand shown
# Outline: as §1
# SPIB, sequence (Q01892 whole entry): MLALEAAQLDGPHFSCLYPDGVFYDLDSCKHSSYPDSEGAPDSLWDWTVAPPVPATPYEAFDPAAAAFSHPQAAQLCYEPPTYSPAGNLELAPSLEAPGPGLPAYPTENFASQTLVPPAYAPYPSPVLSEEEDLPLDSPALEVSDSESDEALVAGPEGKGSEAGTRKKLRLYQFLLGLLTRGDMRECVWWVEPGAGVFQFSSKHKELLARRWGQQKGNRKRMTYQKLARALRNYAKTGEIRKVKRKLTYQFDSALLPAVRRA
# ELF4, sequence (Q99607 whole entry): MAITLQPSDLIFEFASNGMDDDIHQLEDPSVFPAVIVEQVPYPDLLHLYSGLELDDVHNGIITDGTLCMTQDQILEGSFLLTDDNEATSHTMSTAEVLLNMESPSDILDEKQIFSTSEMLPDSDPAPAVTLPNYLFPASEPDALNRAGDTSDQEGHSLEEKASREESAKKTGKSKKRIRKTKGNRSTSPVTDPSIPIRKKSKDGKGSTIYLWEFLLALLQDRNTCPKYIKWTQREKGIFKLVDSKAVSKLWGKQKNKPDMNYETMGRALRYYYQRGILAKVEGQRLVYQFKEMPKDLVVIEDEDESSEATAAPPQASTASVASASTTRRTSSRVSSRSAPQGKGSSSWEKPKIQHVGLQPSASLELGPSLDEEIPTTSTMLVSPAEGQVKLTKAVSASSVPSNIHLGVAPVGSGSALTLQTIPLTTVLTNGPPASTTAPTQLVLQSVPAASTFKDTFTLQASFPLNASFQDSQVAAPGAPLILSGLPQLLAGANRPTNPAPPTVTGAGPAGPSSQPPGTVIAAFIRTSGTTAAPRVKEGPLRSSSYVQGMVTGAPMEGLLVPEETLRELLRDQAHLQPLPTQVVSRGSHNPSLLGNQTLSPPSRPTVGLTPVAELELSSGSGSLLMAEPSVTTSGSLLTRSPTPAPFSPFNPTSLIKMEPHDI
# ELF1, sequence (P32519 whole entry): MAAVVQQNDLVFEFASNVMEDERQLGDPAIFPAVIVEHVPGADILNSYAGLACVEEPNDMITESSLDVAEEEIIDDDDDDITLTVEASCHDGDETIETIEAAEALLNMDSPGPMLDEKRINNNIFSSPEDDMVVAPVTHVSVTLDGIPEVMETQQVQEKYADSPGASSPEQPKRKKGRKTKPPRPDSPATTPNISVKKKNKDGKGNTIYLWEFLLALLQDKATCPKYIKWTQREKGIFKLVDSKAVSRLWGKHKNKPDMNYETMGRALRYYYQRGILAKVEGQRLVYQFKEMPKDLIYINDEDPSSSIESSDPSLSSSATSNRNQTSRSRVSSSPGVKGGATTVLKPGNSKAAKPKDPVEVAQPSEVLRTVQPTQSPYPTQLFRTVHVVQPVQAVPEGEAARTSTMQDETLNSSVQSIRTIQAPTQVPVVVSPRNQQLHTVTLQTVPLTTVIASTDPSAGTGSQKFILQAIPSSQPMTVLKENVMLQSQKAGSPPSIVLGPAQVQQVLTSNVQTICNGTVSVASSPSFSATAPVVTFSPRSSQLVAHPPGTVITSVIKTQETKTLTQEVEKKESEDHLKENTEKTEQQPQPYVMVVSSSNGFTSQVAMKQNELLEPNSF
# HSF1, sequence (Q00613 whole entry): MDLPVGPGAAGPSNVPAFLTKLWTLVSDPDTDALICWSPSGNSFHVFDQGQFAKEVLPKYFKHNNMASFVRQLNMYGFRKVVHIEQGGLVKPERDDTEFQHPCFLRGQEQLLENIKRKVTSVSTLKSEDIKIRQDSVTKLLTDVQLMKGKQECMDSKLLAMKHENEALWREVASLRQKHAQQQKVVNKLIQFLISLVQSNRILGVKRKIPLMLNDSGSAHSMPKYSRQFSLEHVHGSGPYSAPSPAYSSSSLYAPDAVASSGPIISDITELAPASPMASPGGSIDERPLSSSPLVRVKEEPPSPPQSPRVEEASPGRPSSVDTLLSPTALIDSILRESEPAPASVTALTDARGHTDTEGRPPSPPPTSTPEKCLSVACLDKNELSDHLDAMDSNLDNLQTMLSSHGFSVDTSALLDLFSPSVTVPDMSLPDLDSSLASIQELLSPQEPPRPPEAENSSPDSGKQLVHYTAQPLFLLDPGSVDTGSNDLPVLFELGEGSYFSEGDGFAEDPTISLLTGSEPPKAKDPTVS
# CRX, sequence (O43186 whole entry): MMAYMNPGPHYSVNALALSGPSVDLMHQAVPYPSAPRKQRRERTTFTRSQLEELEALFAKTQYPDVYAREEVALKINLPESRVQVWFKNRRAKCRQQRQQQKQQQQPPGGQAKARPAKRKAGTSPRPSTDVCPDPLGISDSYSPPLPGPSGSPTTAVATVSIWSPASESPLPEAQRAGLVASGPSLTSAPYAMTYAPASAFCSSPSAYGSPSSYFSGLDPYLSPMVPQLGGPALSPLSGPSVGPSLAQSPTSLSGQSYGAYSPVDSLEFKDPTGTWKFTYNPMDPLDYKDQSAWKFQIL
# ETV5, sequence (P41161 whole entry): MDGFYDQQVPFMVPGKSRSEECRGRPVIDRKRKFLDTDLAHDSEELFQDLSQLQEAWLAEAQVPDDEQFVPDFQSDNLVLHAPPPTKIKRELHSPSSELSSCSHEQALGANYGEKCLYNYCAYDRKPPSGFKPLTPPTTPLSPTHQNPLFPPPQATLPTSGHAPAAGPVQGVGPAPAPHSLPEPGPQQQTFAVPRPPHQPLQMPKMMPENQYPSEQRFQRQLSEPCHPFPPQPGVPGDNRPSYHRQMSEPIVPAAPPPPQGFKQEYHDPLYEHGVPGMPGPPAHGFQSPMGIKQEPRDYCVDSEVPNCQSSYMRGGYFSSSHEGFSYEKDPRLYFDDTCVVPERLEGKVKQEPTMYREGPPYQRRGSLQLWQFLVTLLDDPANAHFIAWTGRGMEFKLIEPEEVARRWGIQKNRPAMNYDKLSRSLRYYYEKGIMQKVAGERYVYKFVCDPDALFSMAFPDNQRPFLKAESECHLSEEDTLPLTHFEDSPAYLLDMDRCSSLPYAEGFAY
# ETV1, sequence (P50549 whole entry): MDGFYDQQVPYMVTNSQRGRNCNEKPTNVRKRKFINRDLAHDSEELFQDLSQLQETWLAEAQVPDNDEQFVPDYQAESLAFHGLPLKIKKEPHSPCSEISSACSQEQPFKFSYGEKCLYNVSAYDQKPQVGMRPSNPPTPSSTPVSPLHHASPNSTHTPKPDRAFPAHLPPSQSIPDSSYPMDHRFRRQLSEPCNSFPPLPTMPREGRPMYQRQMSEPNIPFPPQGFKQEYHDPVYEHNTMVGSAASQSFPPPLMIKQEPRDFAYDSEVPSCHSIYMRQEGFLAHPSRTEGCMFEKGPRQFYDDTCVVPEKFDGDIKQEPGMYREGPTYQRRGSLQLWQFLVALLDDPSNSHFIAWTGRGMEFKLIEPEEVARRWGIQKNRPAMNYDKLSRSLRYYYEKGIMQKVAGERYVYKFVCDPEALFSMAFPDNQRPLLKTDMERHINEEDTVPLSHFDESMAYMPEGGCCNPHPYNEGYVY
sequence,measurement,setting,value
TCAAAC,binding signal,FLI1,"1.17 fold enrichment (6-mer frequency, TF over GST control)"
same,binding signal,ELK1,"1.25 fold enrichment (6-mer frequency, TF over GST control)"
same,binding signal,GABPA,"1.26 fold enrichment (6-mer frequency, TF over GST control)"
same,binding signal,ERG,"1.26 fold enrichment (6-mer frequency, TF over GST control)"
same,binding signal,ELF1,"1.15 fold enrichment (6-mer frequency, TF over GST control)"
same,binding signal,EHF,"1.15 fold enrichment (6-mer frequency, TF over GST control)"
same,binding signal,SPI1,"1.16 fold enrichment (6-mer frequency, TF over GST control)"
same,binding signal,SPIB,"1.16 fold enrichment (6-mer frequency, TF over GST control)"
same,binding signal,ELK3,"1.2 fold enrichment (6-mer frequency, TF over GST control)"
same,binding signal,FEV,"1.21 fold enrichment (6-mer frequency, TF over GST control)"
same,binding signal,ETV5,"1.17 fold enrichment (6-mer frequency, TF over GST control)"
same,binding signal,HSF1,"1.03 fold enrichment (6-mer frequency, TF over GST control)"
same,binding signal,SPIC,"1.19 fold enrichment (6-mer frequency, TF over GST control)"
same,binding signal,ELF4,"1.21 fold enrichment (6-mer frequency, TF over GST control)"
same,binding signal,ELK4,"1.28 fold enrichment (6-mer frequency, TF over GST control)"
same,binding signal,ETV2,"1.3 fold enrichment (6-mer frequency, TF over GST control)"
same,binding signal,ELF3,"1.24 fold enrichment (6-mer frequency, TF over GST control)"
same,binding signal,CRX,"1.14 fold enrichment (6-mer frequency, TF over GST control)"
same,binding signal,ETV1,"1.29 fold enrichment (6-mer frequency, TF over GST control)"
